High-throughput results (PubChem)
Rows were chosen to be rich in hits. Some 21% of all compounds tested hit in one or more screens of this group.
CHX counter = counter-screen hit for Shiga toxin inhibitors, cycloheximide; cell reporter, cycloheximide protein synthesis inhibition counterscreen; max response, %; 12% of 300,000 active; AID 2314; in the data active means max response mostly above about 13%, no sharp cut-off; inactive means mostly below about 14%; further: read at 38.3 µM for the half of the compounds with a filed dose; 0% is about no effect
NS1 function inh = blocks influenza NS1 protein function; Potency, µM (titrated, usually from 46.1 µM), without a hit: at the top dose activity, positive = more growth; 0.4% of 270,000 active; calls by dose curve; further: potency means the concentration at half of the fitted maximal effect; actives are rising curves; nearly all actives have a fitted effect of over 50% in size
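S. cerevisiae expressing influenza A NS1, grown in glucose, washed, then diluted 1:100 into pH 6.0 -URA galactose medium with 23 nl compound. Growth recovery read as OD600; NS1-free strain serves as control.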
Shiga toxin inh = inhibitors of Shiga toxin in Vero cells | Vero cells, Shiga toxin protein synthesis inhibition reporter | inhibition, % at 38.7 µM | 9.2% of 290,000 active | AID 2315; in the data active means inhibition mostly above about 28%, no sharp cut-off; inactive means mostly below about 43%; further: 0% is about no effect
Pf growth 96h = inhibits malaria parasite growth, 96 h | P. falciparum luciferase reporter growth, 96 h | Potency, µM (top dose mostly 28.7 µM), for the others: at the top dose activity change, negative = inhibition, usual class: inhibitors | 6.9% of 320,000 active; further: potency means the concentration at half of the fitted maximal effect; on the % scale 0 is the no-effect control and ±100 the full control effect
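Two parasite generations (96 h, 37 C, 5% CO2) of compound exposure in infected erythrocytes (0.05% parasitemia, 2% hematocrit). Luciferase-reporter P. falciparum; decreased luminescence indicates inhibited growth, aimed at apicoplast-acting delayed death.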
Sm TGR inh = blocks Schistosoma mansoni thioredoxin glutathione reductase; Potency, µM (highest dose often 114 µM), for inactives: at the top dose activity change, negative = inhibition, hits mostly inhibitors; purified TGR, DTNB reduction, TNB absorbance 405 nm; 3% of 360,000 active; further: potency means the concentration at half of the fitted maximal effect; on the % scale 0 is the no-effect control and ±100 the full control effect; nearly all actives have a fitted effect of over 60% in size
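TGR 20 nM + NADPH 100 uM (dispensed conc.), cpd preinc 15 min RT; start with NADPH (500 uM addition) then DTNB (15 mM addition). Kinetic TNB absorbance, 405 nm filter. Four-parameter Hill fit across titration.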
Pf growth 48h = P. falciparum growth inhibition at 48 hours (one generation). P. falciparum luciferase growth in erythrocytes, 48 h. Potency, µM (doses to about 28.7 µM), for the others: top-dose activity change, negative = inhibition, most hits filed as inhibitors. 5.9% of 310,000 active. AID 504832; further: potency means the concentration at half of the fitted maximal effect; on the % scale 0 is the no-effect control and ±100 the full control effect
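Growth was read as firefly luciferase luminescence after a 48 h, 37 C, 5% CO2 exposure of compounds to reporter-bearing P. falciparum cultures (0.1% parasitemia, 2% hematocrit final) in Albumax-supplemented RPMI 1640.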
Starred values were filed as active, the others as inactive; i = inactive; ? = inconclusive; nt = no result given; + = active, no number; [ ] = remark or other dose. Unless noted, the call rests on the fitted dose curve; in most records, active means well fitted curve in the direction sought with a large enough effect; inconclusive means small, poorly fitted or top-dose-only effect, or another doubt; inactive means no such curve, though single readings can be large; an effect the other way counts as inactive or inconclusive.

SMILES	CHX counter	NS1 function inh	Shiga toxin inh	Pf growth 96h	Sm TGR inh	Pf growth 48h
CC1=NC(=O)C(N=Nc2ccccc2)N1c1ccccc1 (centres undefined)	28.6*	-8.7%	51.9*	33.7%	-0.4%	279.8%
CCc1ccc(-n2nc(CO)c(C(=O)NCCOC)n2)cc1	nt	nt	nt	nt	4.4%	nt
Cc1ccc(S(=O)(=O)N(C)C)cc1NC(=O)COC(=O)COc1ccc2c(c1)CCC2	nt	nt	nt	10.9%	-7.7%	4.5%
Cc1ccc(C(=O)COC(=O)CCc2nc3ccccc3[nH]c2=O)cc1C	-4.5	1.0%	-14.1	2.62µM*	-0.6%	11.5%
CCn1cc2nc(SCC(=O)Nc3ccc(OC)cc3OC)n(Cc3ccc(Cl)cc3)c(=O)c2n1	nt	nt	nt	nt	-0.4%	nt
CC(C)OP(=O)(c1ccc(N(C)C)cc1)C(O)c1ccc(C(C)C)cc1 (centres undefined)	-2.9	3.6%	-3.7	?	-1.5%	?
CC(=O)Nc1nc(-c2ccccc2)ns1	23.3*	-10.4%	38.1*	146.1%	-1.4%	161.1%
Cc1ccc(S(=O)(=O)N(C(=O)c2ccncc2)c2ccc(OC(=O)c3ccncc3)c3ccccc23)c(C)c1	-6.2	0.1%	-10.0	9.28µM*	17.8µM*	nt
CCCc1nnc(NC(=O)C2CC(=O)N(C3CCCC3)C2)s1 (centres undefined)	-2.1	-5.3%	-11.5	9.2%	-2.9%	-4.4%
O=C(O)c1ccc(N/N=C/c2c[nH]c3ccccc23)cc1	9.0	4.5%	2.3	?	-16.4%	108.0%
O=C(COC(=O)C1CC(O)CN1C(=O)Oc1ccccc1)c1ccc(Br)cc1 (centres undefined)	-3.2	4.1%	-14.4	?	2.5%	17.0%
O=C(NCCCNCc1ccccc1)c1ccncc1	-2.8	0.1%	2.3	?	0.0%	-2.5%
O=c1[nH]c2ccc(N/C(=N/S(=O)(=O)c3ccccc3)c3ccccc3)cc2[nH]1	-2.0	8.8%	-4.1	4.15µM*	1.1%	-8.0%
CO/N=C(\C(=O)N[C@@H]1C(=O)N2C(C(=O)O)=C(COC(C)=O)CS[C@H]12)c1csc(N)n1	4.2	nt	11.9	nt	nt	nt
Nc1c(C(=O)c2ccccc2)oc2ccc([N+](=O)[O-])cc12	25.8*	-3.7%	41.1*	186.9%	0.6%	-17.0%
COc1cc(C2N(Cc3ccccc3)CCN2Cc2ccccc2)ccc1OC(C)=O	1.0	-9.1%	-11.4	?	-10.2%	-2.0%
Cc1cc(N/N=C/c2ccccc2Cl)nc(NCc2ccccc2)n1	28.4*	-25.4%	23.8	?	2.3%	1.47µM*
Cc1cc(C)nc(N/N=C/c2c[nH]c3ccccc23)n1	20.1*	nt	49.7	5.7%	4.2%	0.0%
Cc1ccc(NC(=S)NC(=O)Cc2ccccc2)c(O)c1	31.9*	-8.8%	28.7	-8.9%	9.5%	6.7%
CCc1c(CN2CCN(c3cccc(C)c3C)CC2)csc1C	nt	nt	nt	nt	1.6%	nt
CC1CN(C(=O)c2cccc(COc3ccccc3Cl)c2)CC(C)O1 (centres undefined)	40.3*	-2.0%	135.3*	?	6.8%	133.6%
CCCCN1C(=S)NC[C@@H]1Cc1cccc2ccccc12	18.0*	-39.7%	59.5*	?	-0.7%	-10.3%
CN1C(=O)NC(=O)[C@]2(Cc3ccccc3N3CCN(c4ccccc4)CC32)C1=O (some centres undefined)	30.6*	12.2%	12.8	-87.4%	?	nt
CC(C)[C@H](N=Cc1ccccc1O)C(=O)O	nt	0.0%	nt	nt	nt	nt
CCc1ccc(S(=O)(=O)c2nnn3c2nc(Nc2ccc(C)c(Cl)c2)c2sccc23)cc1	nt	nt	nt	nt	4.4%	nt
SMILES	CHX counter	NS1 function inh	Shiga toxin inh	Pf growth 96h	Sm TGR inh	Pf growth 48h
O=C(CSc1ccc(-c2ccc(F)cc2)nn1)N1CCN(c2ccccc2)CC1	-4.0	11.6%	-4.7	-29.8%	-0.6%	16.3%
COc1ccc(C(Nc2ccccc2)P(=O)(Oc2ccccc2)Oc2ccccc2)cc1 (centres undefined)	27.7*	9.6%	56.5*	0.0%	-11.0%	?
N#CC1=C(N)SC(N)=C(C#N)C1c1ccnc2ccccc12	-4.2	0.7%	2.0	nt	?	0.0%
O=C(CSc1nc2[nH]ncc2c(=O)n1-c1ccccc1)N1CCCCCC1	-2.0	3.0%	-2.2	10.4µM*	7.3%	-21.4%
CCOc1ccc2nc(N(Cc3cccnc3)C(=O)c3ccco3)sc2c1	nt	nt	nt	nt	5.7%	nt
Cc1ccc(-c2csc(NC(=O)c3c(C)noc3C)n2)cc1C	nt	nt	nt	-25.2%	0.8%	-21.6%
O=[N+]([O-])c1ccc(N/N=C\c2ccccc2OCc2ccccc2)cc1	-2.7	-4.6%	-10.3	434.4%	-2.8%	-27.9%
N=C1/C(=C\c2ccc(OC(=O)c3ccc(F)cc3)cc2)C(=O)N=C2SC(N3CCOCC3)=NN12	9.9	-38.8%	-7.5	1.65µM*	-20.2%	7.9%
Cn1c(=O)c2cc(S(=O)(=O)Nc3cccc(F)c3)ccc2n(C)c1=O	-5.9	1.0%	-7.5	14.7µM*	6.5%	nt
COCCN=C1N[C@@H](c2ccc(Br)cc2)C(C(=O)OC)=C(C)N1Cc1ccccc1	-2.3	1.0%	5.7	?	15.1%	?
CN1CCNC(=O)C1CC(=O)NCCc1ccccc1F (centres undefined)	-2.5	2.2%	12.8	13.1µM*	-3.2%	43.5%
Cc1ccc(S(=O)(=O)N2CCC(C(=O)NCc3ccccc3Cl)CC2)cc1	-1.7	-3.4%	3.8	10.4µM*	9.7%	nt
Cc1ccccc1OCCNC(=O)/C=C/c1ccccc1	19.4	-39.3%	24.1*	188.4%	-14.4%	-8.8%
COc1ccc(C2CC(=O)C(C=NCCN3CCNCC3)=C(O)C2)cc1OC (centres undefined)	-5.8	3.3%	24.5	13.1µM*	?	-1.0%
Cc1nnc(C)n1/N=C/c1cc2ccccc2nc1Cl	3.1	nt	15.0	?	6.7%	?
Cc1cc(C)nc(N/N=C/c2cn[nH]c2-c2ccccc2)n1	2.0	0.3%	-3.2	23.0%	-1.7%	4.1%
CC1=C(C(=O)Nc2ccccc2C)C(c2ccccn2)n2nc(SCc3ccccc3F)nc2N1 (centres undefined)	nt	nt	nt	nt	1.3%	nt
O=C1C(c2ccnc3ccccc23)=C(O)c2ccccc21	47.0*	0.7%	+	?	-6.4%	i
CC(Sc1nncs1)C(=O)NCC(=O)Nc1ccc(F)c(F)c1F (centres undefined)	-3.1	nt	20.3	17.5%	-10.7%	-21.9%
Cc1onc(-c2ccccc2)c1C(=O)NC(=S)NNC(=O)c1cccnc1	-5.0	2.3%	9.8	?	-0.6%	22.4%
COc1ccc(Cl)cc1NC(=O)c1ccc2c(c1)CCN2S(C)(=O)=O	nt	nt	nt	nt	0.0%	nt
